# Source: ChEMBL document CHEMBL3988442, “University of Dundee, Small-Polar-MMV Screening Library” (2021)
# For some of these results: Entries with a potency or affinity are not part of this list.
# Assays:
# Design in all cases: scale not given: direction of the effect not stated beside the values
# [1] = target: Protein translocase subunit SecA (Escherichia coli (strain K12)) (UniProt P10408); test: Assay to Identify E. coli SecA ATPase Inhibitors; type: functional; conditions: 30 µM
# [2] = target: T1, Ubiquitin-activating enzyme e1, putative (Leishmania donovani (strain BPK282A1)) (UniProt E9BSI1); test: Leishmania donovani Ubiquitin Activating Enzyme (LdE1); type: functional; conditions: 30 µM
# T1 sequence (whole entry): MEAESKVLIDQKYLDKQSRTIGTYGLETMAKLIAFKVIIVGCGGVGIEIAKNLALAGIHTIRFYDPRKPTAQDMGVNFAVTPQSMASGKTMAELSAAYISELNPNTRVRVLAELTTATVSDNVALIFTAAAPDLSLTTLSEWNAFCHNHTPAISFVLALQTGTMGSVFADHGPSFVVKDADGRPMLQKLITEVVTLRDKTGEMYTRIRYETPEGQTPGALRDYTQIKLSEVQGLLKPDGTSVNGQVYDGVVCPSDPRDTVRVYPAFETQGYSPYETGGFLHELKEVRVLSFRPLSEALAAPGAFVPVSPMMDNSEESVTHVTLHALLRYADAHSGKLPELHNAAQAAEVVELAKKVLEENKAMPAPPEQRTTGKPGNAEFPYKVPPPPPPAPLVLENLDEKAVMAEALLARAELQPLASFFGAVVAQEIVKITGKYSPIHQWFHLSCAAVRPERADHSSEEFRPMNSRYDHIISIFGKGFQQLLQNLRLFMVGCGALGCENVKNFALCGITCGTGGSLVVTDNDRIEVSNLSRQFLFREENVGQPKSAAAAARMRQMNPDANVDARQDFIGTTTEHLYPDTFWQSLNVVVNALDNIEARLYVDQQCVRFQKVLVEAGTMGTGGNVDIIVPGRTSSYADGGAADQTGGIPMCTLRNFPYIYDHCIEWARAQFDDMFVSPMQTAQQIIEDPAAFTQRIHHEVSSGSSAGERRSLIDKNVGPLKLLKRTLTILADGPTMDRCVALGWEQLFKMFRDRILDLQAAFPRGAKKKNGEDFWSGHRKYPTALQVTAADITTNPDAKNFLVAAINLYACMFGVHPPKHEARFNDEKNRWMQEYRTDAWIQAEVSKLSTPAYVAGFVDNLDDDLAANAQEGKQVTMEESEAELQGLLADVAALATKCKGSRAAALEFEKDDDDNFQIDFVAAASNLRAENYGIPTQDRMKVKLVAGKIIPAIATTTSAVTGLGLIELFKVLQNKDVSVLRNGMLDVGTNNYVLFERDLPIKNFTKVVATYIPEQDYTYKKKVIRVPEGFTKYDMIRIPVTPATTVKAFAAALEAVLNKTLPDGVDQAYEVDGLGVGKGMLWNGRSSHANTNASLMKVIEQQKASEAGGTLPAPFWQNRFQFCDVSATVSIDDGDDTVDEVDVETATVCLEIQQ
# [3] = target: AMP-activated protein kinase, AMPK (Homo sapiens) (UniProt P54646+O43741+P54619+Q9UGJ0+Q9Y478+Q13131+Q9UGI9); test: AMP-dependent Kinase enzyme assay. An in vitro enzyme assay that detects ADP turnover that is directly proportional to AMPK activity. This uses naive AMPK that is activated during the assay with MK-8722; type: functional; conditions: 30 µM
# [4] = target: Sialic acid-binding Ig-like lectin 9 (Homo sapiens) (UniProt Q9Y336); test: Hs-Siglec9 ALPHAscreen SOP 20170721; conditions: 10 µM
# Sialic acid-binding Ig-like lectin 9 (Homo sapiens), sequence (Q9Y336 whole entry): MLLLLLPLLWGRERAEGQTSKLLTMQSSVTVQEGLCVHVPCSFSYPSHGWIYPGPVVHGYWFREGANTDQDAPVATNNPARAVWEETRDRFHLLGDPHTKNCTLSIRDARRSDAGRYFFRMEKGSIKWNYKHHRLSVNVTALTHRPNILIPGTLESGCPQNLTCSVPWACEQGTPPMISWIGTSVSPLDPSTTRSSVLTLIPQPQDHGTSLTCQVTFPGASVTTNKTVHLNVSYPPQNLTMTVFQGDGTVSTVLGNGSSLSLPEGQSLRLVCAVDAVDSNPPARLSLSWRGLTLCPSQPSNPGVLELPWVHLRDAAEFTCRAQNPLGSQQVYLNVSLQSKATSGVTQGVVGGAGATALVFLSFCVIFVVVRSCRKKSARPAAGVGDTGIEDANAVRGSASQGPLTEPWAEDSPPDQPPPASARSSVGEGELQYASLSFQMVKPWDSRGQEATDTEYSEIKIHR
# [5] = tested on: Trypanosoma cruzi; test: Trypanosoma cruzi phosphomannomutase and mannose-1-phosphate guanylyltransferase assay; type: functional; conditions: 10 µM
# [6] = target: T2, Arginase-2, mitochondrial (Homo sapiens) (UniProt P78540); test: in vitro enzyme assay to detect the production of urea directly proportional to the activity of Arginase II; type: functional; conditions: 33.3 µM; further: in the data most compounds retested in dose-response had high values
# T2 sequence (whole entry): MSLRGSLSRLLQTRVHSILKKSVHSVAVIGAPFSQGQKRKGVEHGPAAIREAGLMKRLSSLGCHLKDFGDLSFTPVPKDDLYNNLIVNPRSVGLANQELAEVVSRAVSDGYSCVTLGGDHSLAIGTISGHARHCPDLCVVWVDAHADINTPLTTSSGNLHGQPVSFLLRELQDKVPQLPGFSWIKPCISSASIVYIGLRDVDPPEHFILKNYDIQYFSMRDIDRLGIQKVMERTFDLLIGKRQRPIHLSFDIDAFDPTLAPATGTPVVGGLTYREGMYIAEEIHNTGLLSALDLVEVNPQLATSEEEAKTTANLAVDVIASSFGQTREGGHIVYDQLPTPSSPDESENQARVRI
# [7] = target: T3, Proteasome subunit beta (Trypanosoma cruzi) (UniProt O96673); test: Trypanosoma cruzi proteasome chymotrypsin-like activity (TcProtChymo) assay.; further: in the data most compounds retested in dose-response had high values; type: functional; conditions: 9.37 µM
# T3 sequence (whole entry): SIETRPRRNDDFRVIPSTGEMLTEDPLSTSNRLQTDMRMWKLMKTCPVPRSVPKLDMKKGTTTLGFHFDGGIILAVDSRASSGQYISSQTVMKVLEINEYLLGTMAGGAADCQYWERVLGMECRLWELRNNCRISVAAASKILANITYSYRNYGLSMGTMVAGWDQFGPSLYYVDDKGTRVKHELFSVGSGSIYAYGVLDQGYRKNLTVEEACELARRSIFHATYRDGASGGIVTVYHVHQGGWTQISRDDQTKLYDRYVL
# [8] = species on record: Homo sapiens; test: To identify inhibition of the IFN signalling (Jak-Stat) pathway via expression of an eGFP reporter gene under the control of an IFN-stimulated response element (ISRE) containing MxA promoter.; type: functional; conditions: 30 µM
# [9] = target: T4, Tyrosyl-tRNA synthetase, putative (Trypanosoma cruzi (strain CL Brener)) (UniProt Q4DSP6); test: Trypanosoma cruzi tyrosyl tRNA synthetase (TcYRS) _High Tyrosine SOP; type: functional; conditions: 30 µM; further: in the data most compounds retested in dose-response had high values
# T4 sequence (whole entry): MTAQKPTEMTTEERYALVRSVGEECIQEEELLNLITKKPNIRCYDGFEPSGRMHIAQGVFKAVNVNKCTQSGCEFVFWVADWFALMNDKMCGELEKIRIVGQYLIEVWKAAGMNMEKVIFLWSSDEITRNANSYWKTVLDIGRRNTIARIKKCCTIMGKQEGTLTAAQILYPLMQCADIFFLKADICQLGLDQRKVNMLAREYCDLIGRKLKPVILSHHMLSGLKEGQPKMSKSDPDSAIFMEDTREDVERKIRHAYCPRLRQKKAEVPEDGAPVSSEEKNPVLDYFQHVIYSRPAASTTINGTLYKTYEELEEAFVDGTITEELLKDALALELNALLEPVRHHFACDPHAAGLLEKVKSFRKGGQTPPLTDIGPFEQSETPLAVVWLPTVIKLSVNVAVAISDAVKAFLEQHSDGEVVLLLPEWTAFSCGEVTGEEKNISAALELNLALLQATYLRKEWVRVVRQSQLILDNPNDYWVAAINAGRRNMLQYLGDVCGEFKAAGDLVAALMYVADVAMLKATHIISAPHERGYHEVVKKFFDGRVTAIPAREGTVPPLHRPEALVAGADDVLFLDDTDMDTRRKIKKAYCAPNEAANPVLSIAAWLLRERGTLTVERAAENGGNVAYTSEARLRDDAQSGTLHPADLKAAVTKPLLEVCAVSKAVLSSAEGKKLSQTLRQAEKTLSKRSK
# [10] = target: T4, Tyrosyl-tRNA synthetase, putative (Trypanosoma cruzi (strain CL Brener)); test: Trypanosoma cruzi tyrosyl tRNA synthetase (TcYRS) SOP; type: functional; conditions: 30 µM
# [11] = target: Chromo domain-containing protein 1 (Saccharomyces cerevisiae (strain ATCC 204508 / S288c) (Baker's yeast)) (UniProt P32657); test: ScCHD-1 Enzyme Inhibition Assay; type: functional; conditions: 30 µM; further: in the data most compounds retested in dose-response had high values
# Chromo domain-containing protein 1 (Saccharomyces cerevisiae (strain ATCC 204508 / S288c) (Baker's yeast)), sequence (P32657 whole entry, the tested form may be a part): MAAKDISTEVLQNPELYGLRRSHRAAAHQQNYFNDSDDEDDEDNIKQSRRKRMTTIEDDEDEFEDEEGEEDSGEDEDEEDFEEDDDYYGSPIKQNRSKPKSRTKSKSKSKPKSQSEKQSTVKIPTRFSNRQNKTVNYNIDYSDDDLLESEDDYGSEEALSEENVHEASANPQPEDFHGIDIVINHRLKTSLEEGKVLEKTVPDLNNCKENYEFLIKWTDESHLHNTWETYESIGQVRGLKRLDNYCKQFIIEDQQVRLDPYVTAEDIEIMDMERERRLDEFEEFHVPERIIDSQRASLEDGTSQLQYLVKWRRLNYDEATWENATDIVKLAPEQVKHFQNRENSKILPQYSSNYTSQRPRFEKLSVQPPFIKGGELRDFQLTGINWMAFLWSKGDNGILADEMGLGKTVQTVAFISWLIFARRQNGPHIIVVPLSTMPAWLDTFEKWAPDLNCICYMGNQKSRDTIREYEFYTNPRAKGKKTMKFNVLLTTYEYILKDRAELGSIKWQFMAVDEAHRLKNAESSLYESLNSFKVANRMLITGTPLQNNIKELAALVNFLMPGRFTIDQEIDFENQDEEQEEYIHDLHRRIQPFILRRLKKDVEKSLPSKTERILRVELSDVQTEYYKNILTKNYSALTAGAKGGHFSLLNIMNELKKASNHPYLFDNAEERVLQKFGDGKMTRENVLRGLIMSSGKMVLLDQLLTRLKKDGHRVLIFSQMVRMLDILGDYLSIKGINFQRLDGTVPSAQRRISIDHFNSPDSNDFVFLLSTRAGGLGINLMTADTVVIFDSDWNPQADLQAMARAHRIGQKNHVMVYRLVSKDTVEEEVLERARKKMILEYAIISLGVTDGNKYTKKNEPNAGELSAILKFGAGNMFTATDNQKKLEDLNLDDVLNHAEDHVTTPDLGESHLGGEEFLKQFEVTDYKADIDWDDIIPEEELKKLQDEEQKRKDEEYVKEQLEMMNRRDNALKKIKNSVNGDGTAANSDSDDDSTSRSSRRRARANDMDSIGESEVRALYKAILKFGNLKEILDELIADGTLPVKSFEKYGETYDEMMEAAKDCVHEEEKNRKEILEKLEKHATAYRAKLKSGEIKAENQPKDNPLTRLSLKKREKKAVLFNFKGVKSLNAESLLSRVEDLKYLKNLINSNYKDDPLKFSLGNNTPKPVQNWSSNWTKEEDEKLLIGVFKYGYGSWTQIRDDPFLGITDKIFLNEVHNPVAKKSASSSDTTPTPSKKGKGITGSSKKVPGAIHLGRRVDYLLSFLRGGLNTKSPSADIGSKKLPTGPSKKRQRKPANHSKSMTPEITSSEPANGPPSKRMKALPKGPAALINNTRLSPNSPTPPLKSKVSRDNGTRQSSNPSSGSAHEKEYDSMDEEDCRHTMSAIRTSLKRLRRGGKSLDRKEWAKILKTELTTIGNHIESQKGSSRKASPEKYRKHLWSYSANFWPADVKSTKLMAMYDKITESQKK
# Protein translocase subunit SecA (Escherichia coli (strain K12)), sequence (P10408 whole entry): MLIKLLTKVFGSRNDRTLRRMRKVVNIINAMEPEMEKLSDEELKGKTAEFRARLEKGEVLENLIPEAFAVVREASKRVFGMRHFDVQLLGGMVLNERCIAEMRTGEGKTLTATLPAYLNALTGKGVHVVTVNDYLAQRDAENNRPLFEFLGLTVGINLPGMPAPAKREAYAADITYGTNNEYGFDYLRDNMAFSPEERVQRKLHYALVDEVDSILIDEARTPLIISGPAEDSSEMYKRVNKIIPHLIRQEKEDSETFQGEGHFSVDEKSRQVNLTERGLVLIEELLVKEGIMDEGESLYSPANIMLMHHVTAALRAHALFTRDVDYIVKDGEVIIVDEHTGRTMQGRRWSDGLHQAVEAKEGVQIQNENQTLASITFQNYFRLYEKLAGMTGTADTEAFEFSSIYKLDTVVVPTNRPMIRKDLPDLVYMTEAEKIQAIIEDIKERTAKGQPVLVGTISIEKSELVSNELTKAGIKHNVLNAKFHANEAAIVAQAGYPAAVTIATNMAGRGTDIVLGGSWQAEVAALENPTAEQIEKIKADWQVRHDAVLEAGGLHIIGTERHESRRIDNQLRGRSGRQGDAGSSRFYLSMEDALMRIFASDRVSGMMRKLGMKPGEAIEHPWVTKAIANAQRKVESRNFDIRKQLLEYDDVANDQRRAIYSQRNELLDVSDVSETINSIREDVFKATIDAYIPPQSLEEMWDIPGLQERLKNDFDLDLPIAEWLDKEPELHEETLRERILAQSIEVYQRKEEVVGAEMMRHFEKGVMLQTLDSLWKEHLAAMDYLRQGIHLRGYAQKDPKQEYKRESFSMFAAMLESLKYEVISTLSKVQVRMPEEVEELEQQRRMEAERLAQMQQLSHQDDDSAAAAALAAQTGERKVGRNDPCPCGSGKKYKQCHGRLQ
Compound,Percent Effect [1],Percent Effect [2],Percent Effect [3],Percent Effect [4],Percent Effect [5],Percent Effect [6],Percent Effect [7],Percent Effect [8],Percent Effect [9],Percent Effect [10],Percent Effect [11]
CC(c1nc(C2CC2)no1)N1CCN(Cc2ccccc2F)CC1 (stereo not given),-2.5%,3.8%,3.7%,3.98%,-0.718%,2.8%,1.2%,-11.4%,2.08%,7.59%,-0.861%
COCc1cccc(NC(C)C(=O)N(C)Cc2ccccc2)c1 (stereo not given),-8.46%,10.8%,-16.3%,48%,7.92%,33.5%,-1.46%,-2.64%,6.45%,13.6%,-14.3%
c1ccc(-c2ccc3nc(C4CCN(CC5CC5)CC4)nn3c2)cc1,4.34%,-5.48%,2.06%,4.55%,0.992%,3.99%,6.08%,-16.5%,4.17%,3.7%,0.798%
O=C(CCc1nccs1)N1CCN(c2ccccc2F)CC1,-4.98%,7.59%,-1.29%,-1.48%,8.4%,-6.46%,-2.05%,5.18%,2.46%,8.86%,-2.22%
CN(Cc1nnc(C2CC2)n1C)C1CCN(CCc2cccs2)C1 (stereo not given),-0.668%,5.48%,-3.64%,3.02%,8.33%,0%,15.5%,-8.16%,2.08%,6.17%,-3.22%
COc1ccccc1CN(C)c1nccc(-c2cn(C)nc2C)n1,-1.09%,5.33%,2.11%,8.22%,4.58%,24%,16%,34.9%,6.01%,16.1%,-5.41%
CC(C)c1nnc(NC(=O)NCc2ccnc(N(C)C)c2)s1,0.949%,8.86%,3.28%,-0.716%,-2.77%,8.39%,15.8%,30.7%,1.04%,7.59%,-17.6%
Cn1cnnc1C1CCCN(C(=O)c2cnc3ccccc3n2)C1 (stereo not given),-5.29%,-18.2%,6.07%,1.12%,0.49%,-1.47%,5.58%,17.6%,7.62%,11.8%,-15.4%
CCc1nnc2n1CCN(C(=O)c1cnc3ccccc3n1)C2,-4.63%,4.17%,-7.62%,28.2%,3.79%,17.2%,12.5%,-6.01%,5.26%,12.8%,-3.35%
O=C(CNCCn1cccn1)NCC1(c2ccccc2)CC1,-0.0759%,-2.6%,8.25%,8.53%,1.27%,1.47%,-3.96%,7.94%,3.81%,7.06%,-6.43%
O=C(c1cnc(-c2cccs2)s1)N1CCCC(n2cccn2)C1 (stereo not given),-4.52%,13.5%,1.78%,1.67%,-1.6%,-2%,3.24%,13.5%,5.42%,11.1%,-8.6%
CCCC(C)CN1CCC(n2cc(CCCO)nn2)CC1 (stereo not given),-3.6%,4.17%,-2.5%,0.0396%,1.46%,1.32%,2.28%,-7.18%,4.21%,5.13%,0.69%
O=C(NCc1cncc2c1CCN(Cc1cccs1)C2)C1CC1,1.73%,8%,3.65%,-13.1%,-9.65%,9.56%,21.2%,5.35%,5.32%,6.41%,0.102%
CN(C)C(=O)CO[C@@H]1CC[C@H]2[C@H]1OCCN2C(=O)C1CCOCC1,-1.1%,2.7%,-6.25%,-1.21%,-3.52%,2.08%,13.8%,21%,9.9%,8.54%,2.17%
CN(C)C(=O)CN1CCC2(CCCN(Cc3cccn3C)C2)C1=O (stereo not given),-6.92%,10.7%,0.926%,-7.4%,-5.12%,-3.96%,18.2%,10.5%,1.06%,1.28%,-7.43%
Cc1ncc(CN2Cc3ccccc3O[C@]3(CC[C@H](CO)CC3)C2)cn1,-1.38%,6.76%,8.93%,6.44%,-2.57%,0.696%,0.78%,8.08%,3.23%,9.09%,-4.96%
CN(CCn1nc2ccccn2c1=O)CC(=O)N1CCCC1,-5.53%,0%,6.84%,5.95%,-6.33%,3.55%,11.6%,15.5%,3.19%,2.6%,29.3%
CS(=O)(=O)NC[C@]12COC[C@H]1CN(C(=O)Cc1ccccc1F)C2,0.295%,-101%,5.66%,-7.42%,-7.2%,-4.52%,6.44%,-5.85%,-125%,-232%,-6.07%
CC(C)OCCCNC(=O)CN1CCC(N2CCN(C)C2=O)CC1,-4.79%,-12.7%,-9.11%,10.6%,4.82%,-1.9%,7.45%,-2.11%,-0.493%,8.86%,-6.17%
CCc1ncnc2c1CCN(C(=O)N1CCCC1)CC2,-5.11%,0%,4.79%,8.2%,-2.7%,-10.9%,12.3%,1.54%,-3.12%,-5%,2.94%
